PHOSPHO1 inh: blocks human PHOSPHO1 phosphatase activity; 1.1% of 290,000 active; recombinant PHOSPHO1, absorbance phosphatase assay; Q8TCT1; inhibition, % at 13.3 µM; in the data active = inhibition above about 60%
Target sequence (Q8TCT1 whole entry, looked up): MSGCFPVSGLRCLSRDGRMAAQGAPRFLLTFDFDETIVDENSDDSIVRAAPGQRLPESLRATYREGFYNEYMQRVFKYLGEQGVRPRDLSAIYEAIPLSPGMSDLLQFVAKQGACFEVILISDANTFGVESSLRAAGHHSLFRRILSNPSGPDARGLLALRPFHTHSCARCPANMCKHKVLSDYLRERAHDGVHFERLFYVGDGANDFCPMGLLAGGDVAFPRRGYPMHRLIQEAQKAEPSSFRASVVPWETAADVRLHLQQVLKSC
TMEM16A inh: inhibitors of mouse TMEM16A calcium-activated chloride channel; 1.2% of 310,000 active; normalized B-score (activity score, 25-100; higher = stronger inhibition) at 10 µM; Q8BHY3; HEK293 TMEM16A/YFP iodide influx fluorescence, ionomycin;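 active = ratio plate-corrected score three or more library SD toward inhibition, starting fluorescence score within five deviations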;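 note: score derived from kinetic fluorescence span divided by baseline fluorescence per well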
ANO1 activ: mouse TMEM16A channel activation, primary screen | Q8BHY3 | HEK293 TMEM16A/YFP-H148Q/I152L, iodide quench fluorescence; hits give low values | B-score at 10 µM | 0.3% of 340,000 active;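 active = fluorescence-ratio B-score plate-corrected deviation score at least 3 library SD below zero, with starting fluorescence score within 5 deviations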;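 note: channel opened by trigger with iodide after compound preincubation; score built on the fluorescence ratio of max minus min over baseline; more negative score means more quench and so TMEM16A activation or potentiation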
HDAC3 inhib: inhibitors of human histone deacetylase 3. O15379. recombinant HDAC3, fluorogenic peptide/trypsin coupled, fluorescence. inhibition, % at 8.3 µM. 0.15% of 320,000 active; in the data active = inhibition above about 26%, passing the limit was not always enough
Target sequence (O15379 whole entry, looked up): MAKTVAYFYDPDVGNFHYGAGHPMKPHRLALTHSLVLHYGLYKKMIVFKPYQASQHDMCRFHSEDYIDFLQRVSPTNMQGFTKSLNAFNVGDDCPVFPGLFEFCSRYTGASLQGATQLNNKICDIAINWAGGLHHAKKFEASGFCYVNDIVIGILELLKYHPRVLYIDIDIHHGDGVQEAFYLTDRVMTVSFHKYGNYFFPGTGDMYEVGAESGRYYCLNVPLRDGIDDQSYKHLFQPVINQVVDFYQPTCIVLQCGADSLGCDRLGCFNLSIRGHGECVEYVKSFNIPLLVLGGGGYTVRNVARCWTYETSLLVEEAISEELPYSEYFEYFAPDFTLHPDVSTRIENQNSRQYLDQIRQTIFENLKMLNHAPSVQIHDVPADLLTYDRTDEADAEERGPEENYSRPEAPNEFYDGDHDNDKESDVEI
CHT allo act: allosteric activators of human choline transporter CHT. Q9GZV3. CHT-expressing cells, membrane potential dye, choline EC20; hits give high values; LV-AA mutant CHT in HEK293 cells. B-score at 10 µM. 0.49% of 310,000 active. AID 488977;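 active = initial fluorescence not abnormally high and integrated response B-score, plate-corrected, over 3 SD above library mean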
CHT inh: inhibitors of human choline transporter CHT | Q9GZV3 | CHT-expressing cells, membrane potential dye, choline response; hits give low values | B-score at 10 µM | 0.86% of 310,000 active;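 active = B-score over 3 SD under the library average, and starting fluorescence ratio not unusually high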;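 note: choline stimulus applied at its EC90 after an EC20 pre-addition; B-score computed on integrated fluorescence ratio after choline addition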
CHT act confirm: confirmation of human choline transporter (CHT) activators; activation, % at 10 µM; CHT-expressing cells, membrane potential dye fluorescence (FDSS); % of choline EC20–EC90 response window; HEK293 expressing CHT LV-AA mutant; choline added at its EC20; AID 504833; shares compounds with CHT allo act; 91% of 2,500 active;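 active = primary screen active, with duplicate mean activation above negative control mean plus 3 SD, cut at about 11% in these data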
HEK293 MP dye: activity in parental HEK293 cells lacking CHT. AID 623908. ratio readout change at 10 µM, hits read low. 62% of 2,500 active. membrane potential dye fluorescence (FDSS); measured after EC20 choline addition. shares compounds with CHT allo act;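 active = duplicate-averaged ratio beyond 3 SD from buffer wells, up or down, though filed actives are nearly all decreases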
Of the large screens only hits and unclear results are named; the others gave an inactive call (follow-up assays come after a bar, where shown). A selection: hits, their analogues and other compounds. The true share with any hit is near 3.2%.

CCN(CC)S(=O)(=O)c1cccc(-c2cn3cccnc3n2)c1	none (no result: HDAC3 inhib)
O=C(Cn1c(-c2ccccc2)c[n+]2ccsc12)c1ccc(Br)cc1	none | CHT act confirm 42 | HEK293 MP dye -34
CCCC(c1nnnn1CS(=O)(=O)c1ccc(C)cc1)N1CCN(c2ccccc2)CC1 (centres undefined)	CHT allo act 7 | CHT act confirm 14 | HEK293 MP dye inactive
CC(=O)NS(=O)(=O)c1ccc(Nc2ccc([N+](=O)[O-])c3nonc23)cc1	none
CC(C)CCCN1C(Nc2ccccc2)=NC[C@@H]1C	none
Cc1cc(NCCOCCO)n2c(nc3ccccc32)c1C#N	none | CHT act confirm 51 | HEK293 MP dye -59
Cc1nn(CCC(=O)NNC(=S)Nc2ccc([N+](=O)[O-])cc2)c(C)c1[N+](=O)[O-]	none
COc1ccc(N2CCN(C(=O)CCCn3c(=S)[nH]c4cc5c(cc4c3=O)OCO5)CC2)cc1	none
O=C1c2cccc3cccc(c23)C(=O)N1CC1CCN(CC(O)COCc2ccc3c(c2)OCO3)CC1 (centres undefined)	none | CHT act confirm 38 | HEK293 MP dye -56
O=C(O)c1ccc2c(=O)n3c(nc2c1)/C(=C/c1ccc(C(F)(F)F)cc1)CC3	none (no result: ANO1 activ)
CC1CCCC(C)N1C(=O)/C=C/c1ccc(S(=O)(=O)N2CCOCC2)cc1 (centres undefined)	none (no result: PHOSPHO1 inh, TMEM16A inh, HDAC3 inhib, CHT allo act, CHT inh)
CCN(CC)C1=CC(=[N+]2CCCC2)CC(C)(C)C1	none | CHT act confirm 46 | HEK293 MP dye inactive
Cc1ccc(S(=O)(=O)Nc2ccc(C(=O)NCCCN3CCOCC3)cc2)cc1[N+](=O)[O-]	none (no result: PHOSPHO1 inh) | CHT act confirm 16 | HEK293 MP dye inactive
COc1cccc(Nc2nc(CC(C)=O)ns2)c1	none
Cc1c(Cl)cccc1NC(=O)COC(=O)c1c2c(nc3ccccc13)CCN(Cc1ccccc1)C2	none | CHT act confirm 21 | HEK293 MP dye inactive
Cc1ccn2c(Nc3ccccc3C)c(-c3cccnc3)nc2c1	none | CHT act confirm 41 | HEK293 MP dye -49
CCC(C)(C)n1nnnc1C(c1cc(OC)ccc1OC)N1CCN(Cc2ccccc2)CC1 (centres undefined)	CHT allo act 7.6 | CHT act confirm 35 | HEK293 MP dye inactive
COc1ccc(-c2noc(CN3CCCCC3c3nccn3C)n2)cc1 (centres undefined)	CHT allo act 11 | CHT act confirm 49 | HEK293 MP dye inactive
O=C(Nc1ccc(F)c(F)c1)C1CCCCC1	none (no result: PHOSPHO1 inh)
CCOC(=O)COc1cc([N+](=O)[O-])cc2cccnc12	none
Clc1ccc(Cn2cccc2C2=NCCO2)cc1	none
CCN1C(=NCc2ccccc2)N[C@@H](c2ccccc2)[C@H](C(=O)OC)[C@H]1C	CHT allo act 6.9 | CHT act confirm 12 | HEK293 MP dye inactive
O=C1N(Cc2cccc(Cl)c2)C[C@@H]2C[C@@H](c3ccsc3)N3CCC[C@@]123	none | CHT act confirm 28 | HEK293 MP dye inactive
Cc1cc(N2CCOCC2)nc2cc(O)ccc12	CHT allo act 9.2 | CHT act confirm 74 | HEK293 MP dye -45
CCC1CCCCN1CC(O)Cn1c2ccccc2n2c(=O)cc(C)c(C#N)c12 (centres undefined)	CHT allo act 7.7 | CHT act confirm 39 | HEK293 MP dye -28
Cc1ccc(Cl)c2c(N=Nc3ccccc3)c(O)[nH]c12	none
COc1ccc(OC)c(CN2CCN(C(=O)CNC(=O)c3ccccc3F)CC2)c1	none (no result: PHOSPHO1 inh, TMEM16A inh, CHT allo act, CHT inh)
O=C1C=CC2C(c3ccc4c(c3)OCO4)CC1N2Cc1ccccc1 (centres undefined)	none
COc1cc(/C=C2\CCn3c2nc2cc(C(=O)O)ccc2c3=O)ccc1OC(F)F	none (no result: HDAC3 inhib) | CHT act confirm 26 | HEK293 MP dye -32
COc1ccc(Cc2nc3ccc(C(=O)NCCn4ccnc4C)cc3o2)cc1OC	none
O=C(NCc1ccco1)c1ccc2c(c1)S(=O)(=O)c1ccccc1C2=O	CHT allo act 8.6 (no result: PHOSPHO1 inh) | CHT act confirm 30 | HEK293 MP dye inactive
CCOC(=O)CC(NC(=O)Cn1nnc(-c2ccccc2C)n1)c1ccc(OC)cc1 (centres undefined)	none (no result: ANO1 activ)
CN(CCO)S(=O)(=O)c1ccc2c(c1)C(=NNC(N)=O)c1cc(S(=O)(=O)N(C)CCO)ccc1-2	CHT allo act 8.2 | CHT act confirm 42 | HEK293 MP dye -43
C#CCOCCOCCOCCNc1nc(N2CCN(C(=O)CCCCCCCCCCNC(=O)[C@H](CCCCN)n3cc(C)nn3)CC2)nc(N2CCN(C(=O)CCCCCCCCCCNC(=O)[C@@H]([C@H](C)O)n3cc(C)nn3)CC2)n1	none (no result: PHOSPHO1 inh) | CHT act confirm inactive | HEK293 MP dye -40
COc1ccc(N2CCN(c3ncccc3C#N)CC2)cc1	none
CCN(CC)S(=O)(=O)c1cnccc1N1CCN(c2cccc(Cl)c2)CC1	CHT allo act 9.3 | CHT act confirm 13 | HEK293 MP dye inactive
COC(=O)C1=C(C)N(Cc2ccccc2)C(=NCc2ccccc2)N[C@H]1c1cccc(F)c1	CHT allo act 16 | CHT act confirm 40 | HEK293 MP dye inactive
CCCC(C(=O)NC(C)(C)C)N(CCN1CCOCC1)C(=O)CNS(=O)(=O)c1ccccc1 (centres undefined)	none
O=C(O)CCc1[nH]c2ccccc2c1Sc1ccccc1	none
CCC(=Nc1ccccc1OC)C1=C(O)CC(c2ccccc2)CC1=O (centres undefined)	CHT allo act 12 | CHT act confirm 32 | HEK293 MP dye inactive
C=CCOC(=O)C1=C[C@@H](c2ccc(Br)cc2)[C@H](CCCO)[C@@H](OCC)O1	CHT allo act 6.7 | CHT act confirm 25 | HEK293 MP dye inactive
C#Cc1ccc(CN2CCCC(C(=O)Nc3ccccc3Oc3cccnc3)C2)cc1 (centres undefined)	none | CHT act confirm 17 | HEK293 MP dye inactive
Cc1cc(/C=C2/C(=N)N3C(=NC2=O)SN=C3S(C)(=O)=O)c(C)n1-c1ccccc1F	CHT allo act 7.6 | CHT act confirm inactive | HEK293 MP dye inactive
COCCOC(=O)c1[nH]c2c(c1C)C(=O)CC(c1ccccc1)C2 (centres undefined)	none | CHT act confirm inactive | HEK293 MP dye inactive
Cc1cc(N2CCOCC2)nc2ccccc12	CHT allo act 6.5 | CHT act confirm 45 | HEK293 MP dye -51
COc1ccc(Cn2c(=O)[nH]c3cc(C(=O)N4CCN(c5ccccc5OC)CC4)ccc3c2=O)cc1	none
O=C(CCN1C(=O)C2C3CCC(C3)C2C1=O)Nc1ccc([N+](=O)[O-])cc1 (centres undefined)	none
COc1ccc(Nc2ccc3c(c2)=NC2(CCCCC2)[N+]=3[O-])cc1	HDAC3 inhib inconclusive, CHT allo act 7.2 | CHT act confirm 51 | HEK293 MP dye -73
CC[n+]1ccc(C)c2cc(SC(F)(F)F)ccc21	CHT allo act 6.9 | CHT act confirm 33 | HEK293 MP dye -52

Assay outcomes as filed in PubChem BioAssay.
